For part of these data: Potency and affinity values are given separately.
Columns and labels:
[1] = biological target: T1, Methionyl-tRNA synthetase, putative (Leishmania donovani (strain BPK282A1)) (UniProt E9BF75); assay: Leishmania donovani Methionine tRNA synthetase (LdMetRS):v7. Dose response assay; type: functional; set-up: conc 80 nM, time 150 minutes
T1 sequence (whole entry): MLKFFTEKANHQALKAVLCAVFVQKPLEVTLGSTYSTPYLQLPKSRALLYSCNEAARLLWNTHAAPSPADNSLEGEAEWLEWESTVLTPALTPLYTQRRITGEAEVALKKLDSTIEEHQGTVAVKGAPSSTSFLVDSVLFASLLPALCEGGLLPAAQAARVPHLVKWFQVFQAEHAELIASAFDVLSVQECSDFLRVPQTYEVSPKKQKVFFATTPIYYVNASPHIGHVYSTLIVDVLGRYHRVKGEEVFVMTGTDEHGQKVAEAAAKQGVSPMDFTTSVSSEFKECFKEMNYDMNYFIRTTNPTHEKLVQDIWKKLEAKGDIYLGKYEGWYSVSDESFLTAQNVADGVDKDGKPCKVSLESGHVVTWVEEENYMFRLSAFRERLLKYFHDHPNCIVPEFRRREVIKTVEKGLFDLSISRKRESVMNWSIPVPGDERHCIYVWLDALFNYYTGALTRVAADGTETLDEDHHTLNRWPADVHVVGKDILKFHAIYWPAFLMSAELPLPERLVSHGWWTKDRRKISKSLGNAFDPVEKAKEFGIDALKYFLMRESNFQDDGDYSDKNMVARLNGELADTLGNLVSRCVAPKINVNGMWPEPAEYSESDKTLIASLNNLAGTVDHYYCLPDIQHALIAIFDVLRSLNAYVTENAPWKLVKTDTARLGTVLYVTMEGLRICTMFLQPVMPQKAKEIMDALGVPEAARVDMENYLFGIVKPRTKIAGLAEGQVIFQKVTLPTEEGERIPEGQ

[2] = biological target: Protein translocase subunit SecA (Escherichia coli (strain K12)) (UniProt P10408); assay: Assay to Identify E. coli SecA ATPase Inhibitors; type: functional; set-up: scale not given: direction of the effect not stated beside the values; conditions: 30 µM
Chain of Protein translocase subunit SecA (Escherichia coli (strain K12)) (P10408 whole entry): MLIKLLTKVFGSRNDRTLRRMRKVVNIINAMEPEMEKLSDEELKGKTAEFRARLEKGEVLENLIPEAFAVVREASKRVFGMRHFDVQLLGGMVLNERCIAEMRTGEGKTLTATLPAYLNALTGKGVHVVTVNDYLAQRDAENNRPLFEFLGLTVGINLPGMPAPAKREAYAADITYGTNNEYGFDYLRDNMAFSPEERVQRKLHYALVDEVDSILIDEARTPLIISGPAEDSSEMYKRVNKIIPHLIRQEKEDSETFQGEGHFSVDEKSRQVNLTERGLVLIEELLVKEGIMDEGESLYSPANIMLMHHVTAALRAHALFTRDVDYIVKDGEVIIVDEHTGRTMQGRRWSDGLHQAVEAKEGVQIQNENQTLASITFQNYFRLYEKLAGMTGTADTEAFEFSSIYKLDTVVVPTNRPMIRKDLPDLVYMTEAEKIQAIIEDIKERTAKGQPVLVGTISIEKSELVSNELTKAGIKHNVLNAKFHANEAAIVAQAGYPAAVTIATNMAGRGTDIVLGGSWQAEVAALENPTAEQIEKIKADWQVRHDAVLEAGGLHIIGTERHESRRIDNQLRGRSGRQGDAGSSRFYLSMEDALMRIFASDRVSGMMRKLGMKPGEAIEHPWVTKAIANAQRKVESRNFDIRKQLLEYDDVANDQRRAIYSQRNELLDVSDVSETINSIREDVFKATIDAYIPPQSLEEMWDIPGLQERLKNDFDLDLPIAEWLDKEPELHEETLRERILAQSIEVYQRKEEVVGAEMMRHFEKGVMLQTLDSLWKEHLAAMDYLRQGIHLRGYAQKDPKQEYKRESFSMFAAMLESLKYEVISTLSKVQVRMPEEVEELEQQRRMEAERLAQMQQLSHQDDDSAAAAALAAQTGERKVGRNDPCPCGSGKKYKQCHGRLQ

[3] = biological target: T2, Ubiquitin-activating enzyme e1, putative (Leishmania donovani (strain BPK282A1)) (UniProt E9BSI1); assay: Leishmania donovani Ubiquitin Activating Enzyme (LdE1); type: functional; set-up: scale not given: direction of the effect not stated beside the values; conditions: 30 µM
T2 sequence (whole entry): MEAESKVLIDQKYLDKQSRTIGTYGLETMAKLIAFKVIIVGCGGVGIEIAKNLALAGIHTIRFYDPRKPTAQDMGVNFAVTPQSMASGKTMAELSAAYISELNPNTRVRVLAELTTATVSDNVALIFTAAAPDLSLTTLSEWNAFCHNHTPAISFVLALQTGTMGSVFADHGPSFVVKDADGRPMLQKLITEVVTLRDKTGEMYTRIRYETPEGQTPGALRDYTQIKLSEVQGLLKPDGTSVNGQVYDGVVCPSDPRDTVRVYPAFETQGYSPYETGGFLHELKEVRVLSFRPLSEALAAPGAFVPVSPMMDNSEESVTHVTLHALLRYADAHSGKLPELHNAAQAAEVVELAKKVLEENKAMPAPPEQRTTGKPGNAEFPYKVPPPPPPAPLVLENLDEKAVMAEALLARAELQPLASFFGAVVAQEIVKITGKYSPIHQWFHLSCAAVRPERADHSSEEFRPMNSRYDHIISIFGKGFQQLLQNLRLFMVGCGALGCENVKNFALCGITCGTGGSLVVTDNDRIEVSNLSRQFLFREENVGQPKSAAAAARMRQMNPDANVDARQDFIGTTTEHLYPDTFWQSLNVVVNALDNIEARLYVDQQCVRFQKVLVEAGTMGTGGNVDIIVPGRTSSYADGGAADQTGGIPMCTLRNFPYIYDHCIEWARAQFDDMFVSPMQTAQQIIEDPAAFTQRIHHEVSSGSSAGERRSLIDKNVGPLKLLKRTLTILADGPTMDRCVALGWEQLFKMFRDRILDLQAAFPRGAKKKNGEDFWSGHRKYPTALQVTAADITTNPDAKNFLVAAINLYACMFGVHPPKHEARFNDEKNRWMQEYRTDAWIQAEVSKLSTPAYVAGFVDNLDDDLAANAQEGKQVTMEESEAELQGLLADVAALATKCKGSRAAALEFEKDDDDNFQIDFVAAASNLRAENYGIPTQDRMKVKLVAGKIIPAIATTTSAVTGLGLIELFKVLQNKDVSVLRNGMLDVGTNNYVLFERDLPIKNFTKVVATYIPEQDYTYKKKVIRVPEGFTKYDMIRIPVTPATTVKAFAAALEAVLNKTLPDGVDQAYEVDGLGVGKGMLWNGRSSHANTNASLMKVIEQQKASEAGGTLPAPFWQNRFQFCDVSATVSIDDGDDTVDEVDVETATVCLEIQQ

[4] = biological target: AMP-activated protein kinase, AMPK (Homo sapiens) (UniProt P54646+O43741+P54619+Q9UGJ0+Q9Y478+Q13131+Q9UGI9); assay: AMP-dependent Kinase enzyme assay. An in vitro enzyme assay that detects ADP turnover that is directly proportional to AMPK activity. This uses naive AMPK that is activated during the assay with MK-8722; type: functional; set-up: scale not given: direction of the effect not stated beside the values; conditions: 30 µM
[5] = biological target: Sialic acid-binding Ig-like lectin 9 (Homo sapiens) (UniProt Q9Y336); assay: Hs-Siglec9 ALPHAscreen SOP 20170721; set-up: scale not given: direction of the effect not stated beside the values; conditions: 10 µM
Chain of Sialic acid-binding Ig-like lectin 9 (Homo sapiens) (Q9Y336 whole entry): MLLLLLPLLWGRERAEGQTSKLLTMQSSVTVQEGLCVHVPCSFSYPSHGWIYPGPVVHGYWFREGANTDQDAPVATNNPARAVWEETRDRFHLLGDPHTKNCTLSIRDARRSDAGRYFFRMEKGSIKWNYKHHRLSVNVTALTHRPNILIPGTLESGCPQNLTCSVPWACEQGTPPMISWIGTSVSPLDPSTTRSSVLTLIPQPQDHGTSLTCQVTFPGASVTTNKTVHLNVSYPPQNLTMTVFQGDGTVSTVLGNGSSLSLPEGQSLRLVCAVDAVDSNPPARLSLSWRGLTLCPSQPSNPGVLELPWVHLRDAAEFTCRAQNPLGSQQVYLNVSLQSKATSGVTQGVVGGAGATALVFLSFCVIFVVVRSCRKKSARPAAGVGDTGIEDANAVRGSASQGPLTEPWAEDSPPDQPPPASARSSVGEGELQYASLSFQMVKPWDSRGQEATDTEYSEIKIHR

Trypanosoma cruzi = assay: Trypanosoma cruzi phosphomannomutase and mannose-1-phosphate guanylyltransferase assay; type: functional; set-up: scale not given: direction of the effect not stated beside the values; conditions: 10 µM
[6] = biological target: T3, Arginase-2, mitochondrial (Homo sapiens) (UniProt P78540); assay: in vitro enzyme assay to detect the production of urea directly proportional to the activity of Arginase II; type: functional; set-up: scale not given: in the data most compounds retested in dose-response had high values; conditions: 33.3 µM
T3 sequence (whole entry): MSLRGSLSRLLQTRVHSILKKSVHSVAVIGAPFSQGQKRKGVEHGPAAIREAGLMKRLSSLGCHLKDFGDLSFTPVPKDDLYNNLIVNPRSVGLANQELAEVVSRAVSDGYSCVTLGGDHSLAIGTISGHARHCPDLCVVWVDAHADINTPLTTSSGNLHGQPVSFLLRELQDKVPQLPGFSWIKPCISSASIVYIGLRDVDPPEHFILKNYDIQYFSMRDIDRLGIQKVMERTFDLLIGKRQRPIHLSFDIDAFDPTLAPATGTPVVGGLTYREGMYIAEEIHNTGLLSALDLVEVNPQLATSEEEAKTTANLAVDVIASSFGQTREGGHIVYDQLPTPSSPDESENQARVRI

[7] = biological target: T4, Proteasome subunit beta (Trypanosoma cruzi) (UniProt O96673); assay: Trypanosoma cruzi proteasome chymotrypsin-like activity (TcProtChymo) assay.; type: functional; set-up: scale not given: in the data most compounds retested in dose-response had high values; conditions: 9.37 µM
T4 sequence (whole entry): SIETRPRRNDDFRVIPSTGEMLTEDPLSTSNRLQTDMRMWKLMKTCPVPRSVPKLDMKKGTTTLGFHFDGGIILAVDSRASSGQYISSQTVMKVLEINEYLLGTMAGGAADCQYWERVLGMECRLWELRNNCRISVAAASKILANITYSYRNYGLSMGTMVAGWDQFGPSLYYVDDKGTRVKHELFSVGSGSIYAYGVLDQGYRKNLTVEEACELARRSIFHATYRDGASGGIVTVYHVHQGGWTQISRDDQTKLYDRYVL

Homo sapiens = species: Homo sapiens; assay: To identify inhibition of the IFN signalling (Jak-Stat) pathway via expression of an eGFP reporter gene under the control of an IFN-stimulated response element (ISRE) containing MxA promoter.; type: functional; set-up: scale not given: direction of the effect not stated beside the values; conditions: 30 µM
[8] = biological target: T5, Tyrosyl-tRNA synthetase, putative (Trypanosoma cruzi (strain CL Brener)) (UniProt Q4DSP6); assay: Trypanosoma cruzi tyrosyl tRNA synthetase (TcYRS) _High Tyrosine SOP; type: functional; set-up: scale not given: in the data most compounds retested in dose-response had high values; conditions: 30 µM
T5 sequence (whole entry): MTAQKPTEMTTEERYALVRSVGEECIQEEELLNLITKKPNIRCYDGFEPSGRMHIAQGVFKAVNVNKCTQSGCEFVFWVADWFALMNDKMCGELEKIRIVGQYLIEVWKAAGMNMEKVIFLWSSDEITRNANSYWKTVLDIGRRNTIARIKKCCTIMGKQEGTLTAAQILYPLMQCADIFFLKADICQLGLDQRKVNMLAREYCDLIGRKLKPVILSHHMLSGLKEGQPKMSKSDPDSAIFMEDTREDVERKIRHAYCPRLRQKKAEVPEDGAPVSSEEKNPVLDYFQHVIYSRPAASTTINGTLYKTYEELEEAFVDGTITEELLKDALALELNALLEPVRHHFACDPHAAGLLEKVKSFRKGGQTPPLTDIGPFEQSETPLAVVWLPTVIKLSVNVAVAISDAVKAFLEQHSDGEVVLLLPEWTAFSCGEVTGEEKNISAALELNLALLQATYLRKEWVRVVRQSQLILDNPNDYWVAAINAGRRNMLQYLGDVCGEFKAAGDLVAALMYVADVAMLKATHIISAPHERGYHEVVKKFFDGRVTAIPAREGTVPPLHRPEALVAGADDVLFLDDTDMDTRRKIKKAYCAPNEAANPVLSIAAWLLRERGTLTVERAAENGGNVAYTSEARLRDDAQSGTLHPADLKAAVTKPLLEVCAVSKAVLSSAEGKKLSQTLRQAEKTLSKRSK

[9] = biological target: T5, Tyrosyl-tRNA synthetase, putative (Trypanosoma cruzi (strain CL Brener)); assay: Trypanosoma cruzi tyrosyl tRNA synthetase (TcYRS) SOP; type: functional; set-up: scale not given: direction of the effect not stated beside the values; conditions: 30 µM
[10] = biological target: Chromo domain-containing protein 1 (Saccharomyces cerevisiae (strain ATCC 204508 / S288c) (Baker's yeast)) (UniProt P32657); assay: ScCHD-1 Enzyme Inhibition Assay; type: functional; set-up: scale not given: in the data most compounds retested in dose-response had high values; conditions: 30 µM
Chain of Chromo domain-containing protein 1 (Saccharomyces cerevisiae (strain ATCC 204508 / S288c) (Baker's yeast)) (P32657 whole entry, the tested form may be a part): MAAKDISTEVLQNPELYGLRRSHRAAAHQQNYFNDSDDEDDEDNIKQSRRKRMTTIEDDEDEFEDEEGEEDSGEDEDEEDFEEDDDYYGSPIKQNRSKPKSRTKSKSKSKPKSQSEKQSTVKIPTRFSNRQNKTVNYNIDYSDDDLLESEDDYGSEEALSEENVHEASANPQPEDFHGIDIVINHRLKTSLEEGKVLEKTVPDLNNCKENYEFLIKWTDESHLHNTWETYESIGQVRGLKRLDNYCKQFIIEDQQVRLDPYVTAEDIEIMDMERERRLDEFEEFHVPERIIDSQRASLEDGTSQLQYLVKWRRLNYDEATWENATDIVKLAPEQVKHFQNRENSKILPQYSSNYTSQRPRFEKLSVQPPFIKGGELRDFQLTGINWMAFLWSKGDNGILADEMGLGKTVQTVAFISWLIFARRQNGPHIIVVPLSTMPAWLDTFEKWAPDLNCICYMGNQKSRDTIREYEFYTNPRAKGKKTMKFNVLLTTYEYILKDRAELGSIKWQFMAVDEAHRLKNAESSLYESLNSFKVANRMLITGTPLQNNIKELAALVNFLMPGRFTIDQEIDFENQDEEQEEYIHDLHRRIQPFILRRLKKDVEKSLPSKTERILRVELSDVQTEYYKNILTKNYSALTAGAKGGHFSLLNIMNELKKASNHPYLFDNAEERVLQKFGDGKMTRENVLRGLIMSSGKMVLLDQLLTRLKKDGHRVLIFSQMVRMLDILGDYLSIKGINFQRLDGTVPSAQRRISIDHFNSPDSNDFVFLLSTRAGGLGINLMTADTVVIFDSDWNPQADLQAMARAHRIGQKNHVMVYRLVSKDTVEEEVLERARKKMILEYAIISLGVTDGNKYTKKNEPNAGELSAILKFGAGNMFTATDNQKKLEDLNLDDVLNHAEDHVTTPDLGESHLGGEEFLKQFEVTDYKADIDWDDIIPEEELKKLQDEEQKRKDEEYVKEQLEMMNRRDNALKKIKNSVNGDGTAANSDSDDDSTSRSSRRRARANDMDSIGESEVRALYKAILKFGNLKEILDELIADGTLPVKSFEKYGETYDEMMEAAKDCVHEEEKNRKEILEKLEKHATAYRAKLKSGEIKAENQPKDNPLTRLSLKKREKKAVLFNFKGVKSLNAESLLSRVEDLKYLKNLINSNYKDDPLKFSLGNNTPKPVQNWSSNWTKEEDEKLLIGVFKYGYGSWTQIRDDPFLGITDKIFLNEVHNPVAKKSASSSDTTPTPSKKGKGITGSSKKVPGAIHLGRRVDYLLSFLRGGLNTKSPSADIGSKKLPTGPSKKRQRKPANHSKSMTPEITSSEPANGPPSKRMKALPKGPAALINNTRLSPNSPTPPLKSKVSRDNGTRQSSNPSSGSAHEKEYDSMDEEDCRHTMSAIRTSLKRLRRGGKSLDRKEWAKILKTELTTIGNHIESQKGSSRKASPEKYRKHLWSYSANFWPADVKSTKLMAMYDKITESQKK

Q: How did the PXC50 ([1]; MAX_EFFECT 13.62007168) turn out when `Cc1nc(N2CCCCC2)ncc1-c1cc(O)[nH]n1` was run?
A: Its PXC50 is under 4.

Q: What about the PXC50 ([1]; MAX_EFFECT 16.42743222) of the same compound?
A: Its PXC50 is under 4.

Q: And the PXC50 ([1]; MAX_EFFECT 31.28598848)?
A: The PXC50 was under 4.

Q: What about the PXC50 ([1]; MAX_EFFECT 33.33333333) of the same compound?
A: Its PXC50 is under 4.

Q: And the PXC50 ([1]; MAX_EFFECT 39.9339934)?
A: The PXC50 was under 4.

Q: And the Percent Effect [2]?
A: Its Percent Effect is -5.23%.

Q: What about the Percent Effect [3] of the same compound?
A: Its Percent Effect is 1.33%.

Q: What about the Percent Effect [4] of the same compound?
A: Its Percent Effect is 13%.

Q: And the Percent Effect [5]?
A: The Percent Effect was 8.28%.

Q: And the Percent Effect (Trypanosoma cruzi)?
A: The Percent Effect was 1.18%.

Q: What about the Percent Effect [6] of the same compound?
A: The Percent Effect was -8.28%.

Q: What about the Percent Effect [7] of the same compound?
A: The Percent Effect was 6.65%.

Q: What about the Percent Effect (Homo sapiens) of the same compound?
A: Its Percent Effect is -20%.

Q: And the Percent Effect [8]?
A: Its Percent Effect is 5.29%.

Q: What about the Percent Effect [9] of the same compound?
A: The Percent Effect was 7.69%.

Q: What about the Percent Effect [10] of the same compound?
A: The Percent Effect was -1.87%.

Q: What does the source list for `COC1CCCC(Nc2nc(Nc3ccc(F)c(F)c3)nc3c2cnn3C)C1` (configuration not stated)?
A: PXC50 ([1]; BOTTOM 3.912528548, HILLSLOPE 1.076870083, MAX_EFFECT 68.97196262, TOP 71.78159337): 5.18; PXC50 ([1]; BOTTOM 5.265177704, HILLSLOPE 1.728535848, MAX_EFFECT 54.8245614, TOP 53.52484427): 5.16; PXC50 ([1]; BOTTOM 8.334941311, HILLSLOPE 1.334767366, MAX_EFFECT 54.01869159, TOP 53.22848094): 5.23; PXC50 ([1]; BOTTOM -8.876719942, HILLSLOPE 0.681128814, MAX_EFFECT 53.21888412, TOP 100.0): 4.53; PXC50 ([1]; MAX_EFFECT 40.38004751): < 4; PXC50 ([1]; MAX_EFFECT 46.81933842): < 4

Q: Which PXC50 ([1]; BOTTOM 3.490457709, HILLSLOPE 3.448426001, MAX_EFFECT 80.53691275, TOP 87.69859371) does the source give for `Oc1ccc(N(CCc2ccccc2)CCn2cncn2)cc1` here?
A: Its PXC50 is 4.3.

Q: What about the PXC50 ([1]; BOTTOM 4.951266088, HILLSLOPE 3.910237354, MAX_EFFECT 63.19444444, TOP 100.0) of the same compound?
A: The PXC50 was 4.05.

Q: And the PXC50 ([1]; MAX_EFFECT 6.53907496)?
A: The PXC50 was under 4.

Q: What about the PXC50 ([1]; MAX_EFFECT 12.85988484) of the same compound?
A: Its PXC50 is under 4.

Q: And the PXC50 ([1]; MAX_EFFECT 66.72443674)?
A: The PXC50 was under 4.
